Assay outcomes (PubChem BioAssay)
POLI inh: qHTS for Inhibitors of Polymerase Iota; AID 588590, 2011; DNA polymerase iota (Homo sapiens), Q9UNA4; 390,000 tested, 1% active; Potency, µM (doses to about 115 µM), most hits filed as inhibitors; Pol iota fluorescent replication assay, 10 min
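Fluorescent replication assay read twice, at 0 min and 10 min after adding 50 nM (final) substrate. Enzyme (10 nM) and compounds were first incubated 15 min at room temperature; enzyme-free buffer wells were negative controls.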
Pol eta inh-1: qHTS for Inhibitors of Polymerase Eta; DNA polymerase eta (Homo sapiens), Q9Y253; recombinant Pol eta, fluorescent DNA replication assay; Potency, µM (doses to about 114 µM), most hits filed as inhibitors; 390,000 tested, 1.2% active; AID 588591, 2011
Target sequence (Q9Y253 whole entry, looked up): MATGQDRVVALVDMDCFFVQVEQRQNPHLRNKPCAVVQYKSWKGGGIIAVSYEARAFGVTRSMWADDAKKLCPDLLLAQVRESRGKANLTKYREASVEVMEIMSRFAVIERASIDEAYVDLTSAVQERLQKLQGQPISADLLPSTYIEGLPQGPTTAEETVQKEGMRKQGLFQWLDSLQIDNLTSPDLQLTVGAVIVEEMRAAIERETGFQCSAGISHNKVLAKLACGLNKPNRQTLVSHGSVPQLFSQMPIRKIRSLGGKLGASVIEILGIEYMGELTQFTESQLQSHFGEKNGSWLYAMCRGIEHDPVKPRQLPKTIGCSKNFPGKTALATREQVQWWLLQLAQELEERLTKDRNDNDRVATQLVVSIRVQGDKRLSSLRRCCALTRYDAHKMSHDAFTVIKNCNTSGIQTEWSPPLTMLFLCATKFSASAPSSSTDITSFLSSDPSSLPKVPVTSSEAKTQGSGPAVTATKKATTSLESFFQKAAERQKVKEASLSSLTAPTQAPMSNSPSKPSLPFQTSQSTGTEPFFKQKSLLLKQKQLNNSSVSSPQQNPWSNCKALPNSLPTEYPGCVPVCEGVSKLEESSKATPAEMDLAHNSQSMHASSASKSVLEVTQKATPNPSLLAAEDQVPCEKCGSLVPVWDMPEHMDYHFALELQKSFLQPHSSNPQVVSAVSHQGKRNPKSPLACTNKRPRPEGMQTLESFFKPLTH
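Pol eta at 10 nM preincubated with compounds 15 min at room temperature; reaction started with fluorescent substrate (50 nM final) and read kinetically at 0 and 10 min.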
FEN1 inh-1: qHTS Assay for the Inhibitors of Human Flap endonuclease 1 (FEN1); P39748; Recombinant FEN1 flap cleavage, fluorescence, 15 min; Potency, µM (doses to about 114 µM), actives largely listed as inhibitors; 390,000 tested, 0.35% active; note: nearly all actives have a fitted effect of over 65% in size
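Enzyme 10 nM, 15 min RT preincubation with compound; start with substrate 50 nM final; reads at 0 and 15 min; qHTS titration, four-parameter Hill fit.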
Pol kappa inh-1: qHTS for Inhibitors of Polymerase Kappa | DNA polymerase kappa (Homo sapiens), Q9UBT6 | purified Pol kappa, fluorescent DNA synthesis assay, 10 min | Potency, µM (series often up to 107 µM), usual class: inhibitors | 400,000 tested, 0.53% active | AID 588579, 2011
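Pol kappa 10 nM + cpd, 15 min RT; start w/ substrate 50 nM final; fluorescence kinetic read, 0 and 10 min. Neg ctrl: buffer, no enzyme.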
Pol beta inh: qHTS Assay for Inhibitors of DNA Polymerase Beta. 340,000 tested, 1.3% active. Potency, µM (highest dose often 114 µM), usual class: inhibitors. Pol beta primer extension/strand displacement, fluorescence kinetic. AID 485314, 2010. P06746
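Curves were derived by four-parameter Hill fits of normalized qHTS data. The kinetic fluorescent primer-extension read was taken at 0 and 10 min after 50 nM substrate, following a 15 min room-temperature preincubation of 10 nM enzyme with compounds.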
WRN helicase inh-1: qHTS for Inhibitors of WRN Helicase. Bifunctional 3'-5' exonuclease/ATP-dependent helicase WRN (Homo sapiens), Q14191. WRN helicase unwinding, fluorescent forked duplex, kinetic. Potency, µM (series often up to 114 µM), most hits filed as inhibitors. 360,000 tested, 0.46% active; note: nearly all actives have a fitted effect of over 55% in size
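Screening of the MLSMR collection measured strand separation of a quenched forked DNA duplex (100 nM) by 20 nM WRN with 2 mM ATP, all final. Compounds were preincubated with enzyme 15 min at room temperature.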
Pol kappa inh-2: qHTS for Inhibitors of Polymerase Kappa: Confirmatory Assay for Cherry-picked Compounds | shares compounds with Pol eta inh-1 | purified Pol-kappa, fluorescent strand-displacement substrate | Potency, µM, most hits filed as inhibitors | 920 tested, 76% active | AID 720501, 2013
Pol eta inh-2: qHTS for Inhibitors of Polymerase Eta: Confirmatory Assay for Cherry-picked Compounds. shares compounds with Pol eta inh-1. Pol eta primer extension, TAMRA/BHQ fluorescence, 10 min. Potency, µM, most hits filed as inhibitors. 2,600 tested, 64% active. AID 720502, 2013
FEN1 inh-2: qHTS Assay for the Inhibitors of FEN1: Confirmatory Assay for Cherry-picked Compounds | AID 720498, 2013 | Potency, µM, hits mostly inhibitors | 880 tested, 79% active | FEN1 flap cleavage, TAMRA/BHQ2 fluorogenic DNA substrate | shares compounds with FEN1 inh-1; note: nearly all actives have a fitted effect of over 60% in size
WRN helicase inh-2: qHTS for Inhibitors of WRN Helicase: Confirmatory Assay for Cherry-picked Compounds. shares compounds with WRN helicase inh-1. WRN helicase DNA unwinding, fluorescence kinetic. Potency, µM (doses to about 57.1 µM), most hits filed as inhibitors. 610 tested, 63% active; note: nearly all actives have a fitted effect of over 65% in size
TO DNA binding: qHTS for Inhibitors of WRN Helicase: Thiazole Orange DNA Binding Counterscreen; shares compounds with WRN helicase inh-1; thiazole orange DNA binding displacement, fluorescence; Potency, µM (top dose mostly 57.1 µM), most hits filed as inhibitors; 610 tested, 10% active;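 note: drop in dye fluorescence marks compound binding to DNA; nearly all actives have a fitted effect of over 60% in size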
BLM helicase inh: qHTS for Inhibitors of WRN Helicase: BLM Helicase Counterscreen for WRN Inhibitors. shares compounds with WRN helicase inh-1. Recombinant BLM helicase DNA unwinding, red fluorescence. 610 tested, 60% active. AID 720503, 2013. Potency, µM (doses to about 57.1 µM), hits mostly inhibitors; note: nearly all actives have a fitted effect of over 60% in size
Large screens that a line does not name were inactive (follow-up assays come after a bar, where shown). In the library only some 2.4% were active in any assay of this set; here they are far more common. Calls come from the whole dose curve; as a rule, active = well fitted curve in the direction sought with a large enough effect; inconclusive = small, poorly fitted or top-dose-only effect, or another doubt; inactive = no such curve, though single readings can be large; an effect the other way counts as inactive or inconclusive.

COC(=O)c1sc(NC(=O)c2ccc(Cn3cc(Cl)cn3)o2)c(C#N)c1C	POLI inh inconclusive, Pol eta inh-1 inconclusive, Pol kappa inh-1 inconclusive, Pol beta inh inconclusive, WRN helicase inh-1 inconclusive | WRN helicase inh-2 inactive | TO DNA binding inactive | BLM helicase inh inconclusive
Cc1ccc(CNc2nc(-c3ccco3)nn2S(C)(=O)=O)cc1	none (no result: WRN helicase inh-1)
Cc1c(C(=O)O)c(O)cc2c1C(=O)c1c(O)c([C@@H]3O[C@H](CO)[C@@H](O)[C@H](O)[C@H]3O)c(O)c(O)c1C2=O	POLI inh inconclusive, Pol eta inh-1 inconclusive, FEN1 inh-1 inconclusive, Pol kappa inh-1 50µM, WRN helicase inh-1 32µM (no result: Pol beta inh) | Pol kappa inh-2 42 | Pol eta inh-2 inconclusive | FEN1 inh-2 85
COc1ccc(-c2cn3cccnc3n2)cc1NC(=O)Nc1cc(C)ccc1C	POLI inh inconclusive, Pol eta inh-1 79µM (no result: WRN helicase inh-1) | Pol kappa inh-2 15 | Pol eta inh-2 inconclusive | WRN helicase inh-2 15µM | TO DNA binding inactive | BLM helicase inh 6.8µM
N#C/C(=C\c1ccc(-c2ccc(Cl)c(C(=O)O)c2)o1)c1nc2ccccc2[nH]1	POLI inh 22.4µM, Pol eta inh-1 22.4µM, Pol beta inh inconclusive (no result: WRN helicase inh-1) | Pol eta inh-2 60.1 | WRN helicase inh-2 19.2µM | TO DNA binding inconclusive | BLM helicase inh 13.6µM
COc1cc(OC)cc(C(=O)NCC(=O)OCC(=O)N2c3ccccc3NC(=O)C2(C)C)c1	Pol beta inh inconclusive
CCC(C)Nc1nc(N)c([N+](=O)[O-])c(N2CCCCCC2)n1 (centres undefined)	FEN1 inh-1 inconclusive
O=C(ONC(=O)C1CCCCC1C(=O)NOC(=O)c1ccccc1)c1ccccc1 (centres undefined)	FEN1 inh-1 17.8µM (no result: Pol beta inh) | FEN1 inh-2 13.5
COc1cc([C@@H]2OC[C@@H]3[C@H]2CO[C@@H]3c2ccc3c(c2)OCO3)ccc1O	none (no result: Pol beta inh)
Cn1cnc([N+](=O)[O-])c1S(=O)(=O)c1ccc(Cl)cc1	WRN helicase inh-1 inconclusive | WRN helicase inh-2 inactive | TO DNA binding inactive | BLM helicase inh inactive
O=C(Nc1nncs1)c1cc(-c2ccco2)nc2ccccc12	POLI inh inconclusive, Pol eta inh-1 14µM, Pol kappa inh-1 inconclusive, WRN helicase inh-1 32µM (no result: Pol beta inh) | Pol kappa inh-2 inconclusive | Pol eta inh-2 76 | WRN helicase inh-2 inconclusive | TO DNA binding inactive | BLM helicase inh inconclusive
COc1ccccc1CNC(=O)c1cnc2sc(N3CCCCCC3)nn2c1=O	none (no result: WRN helicase inh-1)
